Inconclusive results are not listed. Activity calls are given as the source filed them. The call rests on the fitted dose curve; in most records, active means well fitted activation curve with a large enough effect; inconclusive means small, poorly fitted or top-dose-only effect; inactive means no such curve, though single readings can be large or run the other way.

A short description of this assay: Confirmation Concentration-Response Assay for Enhancers of SMN2 Splice Variant Expression for Further Probe SAR. Conditions: HEK293 SMN2 exon7-luciferase splicing reporter, luminescence, 30-36 h; series mostly up to 46.1 µM. From the text: NIH Chemical Genomics Center [NCGC] NIH Molecular Libraries Probe Production centers Network [MLPCN] MLPCN Grant: R03 MH084179-01 Assay Submitter (PI): Elliot Androphy NCGC Assay Overview: Spinal muscular atrophy (SMA) is caused by insufficient levels of the survival motor neuron protein SMN. The SMN locus on chromosome 5q13 contains two inverted copies of SMN called SMN1 and SMN2 which are 99% identical at the amino acid level. SMN1 is a fully functional protein and SMN2 skips exon 7 90% of the time. Skipping of exon 7 produces non-functional protein product. 10% of the SMN2 protein includes exon 7 and is fully functional. In the SMA disease state, mutations in the SMN1 locus are the cause of the disease state. Because only 10% of SMN2 is of the fully functional form, it is not sufficient to overcome the deficiency produced by the loss of the SMN1 product. A therapy that either increase the amount of SMN2 product made or to increase the inclusion of exon 7 has been proposed for the treatment of SMA. We have designed an assay to identify small molecules that can increase the amount of functional SMN2 product by appending a luciferase reporter gene after the native SMN2 gene, such that inclusion of exon 7 in the expressed product places the luciferase sequence in frame, thus generating functional luciferase enzyme.
NCGC Assay Protocol Summary: This screen utilizes a luciferase reporter gene assay, combining the promoter with the major portion of the native SMN2 cDNA (exons 1 -7, intron 8 , exon 8 fused to luciferase) stably expressed in HEK293 cells. Compounds that increase luciferase signal presumably enhance expression of the functional SMN2 splice variant. Passaging media contained DMEM w/ glutamax (+phenol red) 10% FCS, 1x pen/strep, 200 ug/ml hygro, 1x sodium pyruvate. Assay media contained DMEM w/ glutamax (-phenol red) 10% FCS, 1x pen strep, 1x pyruvate Sequence, Parameter, Value, Description (1) Cells, 5 uL, 2000 cells/well, 1536 TC treated White solid bottom plate (2) Time, 10-12 hours, 37C 5% CO2 (3) Compound, 23 nl, MLSMR Library (4) Control Compound, 23 nL, Sodium butyrate st 4.5mM (final) conc (5) Time, 30-36 hours, 37C 5% CO2 (6) Reagent, 3 ul, One Glo (TM) from Promega (7) Time, 5-15 minutes, Room temp (8) Detector, Viewlux: luminescent read, 60 second integration, high speed 2x binning Keywords: Spinal muscular atrophy, SMA, SMN2, high throughput screening, MLSMR, MLPCN, NIH Roadmap, qHTS and NCGC
Consider `CN(C)c1cccc(-c2ncnc(N3CCC(C(N)=O)CC3)n2)c1`, for which the Potency was 772 nM (active).

Take `COc1ccc(-c2cnc(N3CCC(C(N)=O)CC3)s2)cc1OC`: the Potency is 7720 nM (active).

Take `CC(C)(C)c1ccc(-c2csc(N3CCC(C(N)=O)CC3)n2)cc1`: the Potency was 2740 nM (active).

Take `NC(=O)C1CCN(c2nc(-c3ccccc3)cs2)CC1`: the Potency is 3070 nM (active).

`O=C(O)C1CCN(c2ncc(-c3ccc4c(c3)OCCCO4)s2)CC1`: the Potency was 8.7 nM (active).

Regarding `O=C(Nc1ccccc1)C1CCN(c2ncc(-c3ccc4c(c3)OCCCO4)s2)CC1`, the Potency is 48.7 nM (active).

In the case of `NC(=O)C1CCN(c2nccc(-c3ccc(Br)cc3)n2)CC1`, the Potency is 244 nM (active).

On to `CC(=O)C1CCN(c2ncc(-c3ccc4c(c3)OCCCO4)s2)CC1`, for which the Potency result was “inactive”.

On to `CS(=O)(=O)N1CCN(c2nc(-c3ccc(Br)cc3)cs2)CC1`, for which the Potency result is “inactive”.

Take `CCOC(=O)C1CCN(c2nc(-c3ccc(Br)cc3)cs2)CC1`: the Potency was 4870 nM (active).

For the molecule `CSc1ccc(-c2cnc(N3CCC(C(N)=O)CC3)s2)cc1`, the Potency is 31 nM (active).

In the case of `Cc1ccc(-c2cnc(N3CCC(C(N)=O)CC3)s2)cc1`, the Potency is 68.8 nM (active).

On to `NC(=O)C1CCN(c2nccc(-c3ccc4c(c3)OCCCO4)n2)CC1`, for which the Potency is 1540 nM (active).

For `COc1ccccc1-c1csc(N2CCC(C(N)=O)CC2)n1`, the Potency entry was “inactive”.

In the case of `NC(=O)C1CCN(c2nc(-c3ccc(N)cc3)cs2)CC1`, the Potency result was “inactive”.

With `NC(=O)C1CCN(c2nc(-c3ccc(C(F)(F)F)cc3)cs2)CC1`, the Potency is 867 nM (active).

Consider `O=C(c1ccco1)N1CCN(c2nc(-c3ccc(Br)cc3)cs2)CC1`, for which the Potency entry is “inactive”.

As for `NC(=O)N1CCN(c2nc(-c3ccc(Br)cc3)cs2)CC1`, the Potency is 13700 nM (active).

Regarding `CN(C)c1cccc(-c2cnc(N3CCC(C(N)=O)CC3)s2)c1`, the Potency is 24.4 nM (active).

In the case of `O=C(NCCCc1ccccc1)C1CCN(c2nc(-c3ccc(Br)cc3)cs2)CC1`, the Potency result is “inactive”.

With `NC(=O)C1CCN(c2nc(-c3ccc(Oc4ccccc4)cc3)cs2)CC1`, the Potency is 4340 nM (active).

On to `NC(=O)C1CCN(c2ncc(-c3ccc4c(c3)OC(F)(F)O4)s2)CC1`, for which the Potency was 194 nM (active).

`CC(C)(C)OC(=O)NC1CCN(c2nc(-c3ccc(Br)cc3)cs2)CC1`: the Potency result was “inactive”.

Regarding `NC(=O)C1CCN(c2ncnc(-c3ccc4c(c3)OCCCO4)n2)CC1`, the Potency was 2440 nM (active).

For the molecule `NC(=O)C1CCN(c2ncc(-c3ccc(Br)cc3)s2)CC1`, the Potency was 218 nM (active).

As for `NC(=O)C1CCN(c2ncc(-c3cccc(F)c3)s2)CC1`, the Potency was 1940 nM (active).

As to `NC(=O)C1CCN(c2cc(-c3ccc4c(c3)OCCCO4)ncn2)CC1`, the Potency was 6140 nM (active).

`NC(=O)C1CCN(c2nc(-c3cccc4ccccc34)cs2)CC1`: the Potency result is “inactive”.

For `NC(=O)C1CCN(c2ncc(Br)s2)CC1`, the Potency result was “inactive”.

Consider `CN(C)c1cccc(-c2ccnc(N3CCC(C(N)=O)CC3)n2)c1`, for which the Potency is 688 nM (active).

Regarding `NC(=O)C1CCN(c2nc(-c3ccc(OC(F)(F)F)cc3)cs2)CC1`, the Potency is 3070 nM (active).

Take `O=C(c1ccccc1)N1CCN(c2nc(-c3ccc(Br)cc3)cs2)CC1`: the Potency result is “inactive”.

With `NC(=O)C1CCN(c2nc(-c3ccc([N+](=O)[O-])cc3)cs2)CC1`, the Potency is 5470 nM (active).

In the case of `O=S(=O)(c1ccccc1)N1CCN(c2nc(-c3ccc(Br)cc3)cs2)CC1`, the Potency entry was “inactive”.

`NC(=O)C1CCN(c2nc(-c3ccccc3[N+](=O)[O-])cs2)CC1`: the Potency is 15400 nM (active).

On to `CN(C)c1cccc(-c2nc(N3CCC(C(N)=O)CC3)ncc2F)c1`, for which the Potency is 345 nM (active).

As for `NC(=O)C1CCN(c2nc(-c3ccc4c(c3)OCCCO4)cs2)CC1`, the Potency is 487 nM (active).

With `CC(C)Oc1cccc(-c2csc(N3CCC(C(N)=O)CC3)n2)c1`, the Potency was 688 nM (active).

As for `CN(C)c1cccc(-c2cc(N3CCC(C(N)=O)CC3)ncn2)c1`, the Potency was 4870 nM (active).

In the case of `NC(=O)C1CCN(c2nc(-c3ccc4c(c3)OCO4)cs2)CC1`, the Potency is 1370 nM (active).

The record behind these values is PubChem BioAssay AID488832 (National Center for Advancing Translational Sciences (NCATS), 2010).
